The results in this text go back to the supplement of paper PMC9262897, “Low-cost anti-mycobacterial drug discovery using engineered E. coli” (Nature Communications, 2022).

Holding throughout (test): growth (OD600 after 10 h); higher = more growth (less inhibition)
In experiment [1] the test system is E. coli TESEC Alr+ wild-type control. The note with it: compound 0.1 mM; raw OD600 reference: median of DMSO wells 0.241, cell-free background 0.041. On the procedure:
(§1)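 TESEC Mtb Alr E. coli, or the Alr+ wild-type control, in 384-well plates with Prestwick library compounds at 0.1 mM and 1% DMSO, across arabinose induction levels of 1E3 to 1E7 nM. Growth is read as OD600 after 10 h at 37 °C in triplicate biological replicates.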

The subject of experiment [2] is E. coli TESEC Mtb Alr. As to conditions: compound 0.1 mM. On the procedure: as §1
Experiment [3] deals with E. coli TESEC Mtb Asd. The note with it: compound 0.1 mM. Here is the method:
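TESEC E. coli strains in which the native enzyme is deleted and replaced by arabinose-inducible Mtb Asd, DapB, CysH or TrpD, each grown in its selective medium. Strains were screened against the Prestwick library at 0.1 mM and 1% DMSO in 384-well format at low and high arabinose induction. Growth is read as OD600 after 10 h in triplicate.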

For experiment [4], the system named is E. coli TESEC Alr+ wild-type control. As to conditions: compound 0.1 mM; raw OD600 reference: median of DMSO wells 0.49, cell-free background 0.052. On the procedure: (§2)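 TESEC Mtb Alr E. coli (ΔaraC ΔtolC ΔentC Δalr ΔdadX, arabinose-inducible Mtb Alr) or the Alr+ wild-type control strain, grown in defined M9-fructose medium without D-alanine in 96-well plates with Prestwick library compounds at 0.1 mM and 1% DMSO. Low Alr induction is 0.1 µM arabinose and high induction is 10 mM arabinose.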

Experiment [5] concerns E. coli TESEC Mtb Alr. As to conditions: compound 0.1 mM. On the procedure: as §2
This is another data set of the same source.

The mark [6] stands for this setting: arabinose 1000 nM, raw OD600 reference: median of DMSO wells 0.294, cell-free background 0.041.
Setting [7] is: arabinose 10000 nM, raw OD600 reference: median of DMSO wells 0.264, cell-free background 0.041.
Setting [8] is: arabinose 100000 nM, raw OD600 reference: median of DMSO wells 0.201, cell-free background 0.041.
The mark [9] stands for this setting: arabinose 1000000 nM, raw OD600 reference: median of DMSO wells 0.193, cell-free background 0.041.
The mark [10] stands for this setting: arabinose 10000000 nM, raw OD600 reference: median of DMSO wells 0.146, cell-free background 0.041.
Setting [11] is: arabinose induction (level): High, raw OD600 reference: median of DMSO wells 0.331, cell-free background 0.041.
[12] abbreviates: arabinose induction (level): Low, raw OD600 reference: median of DMSO wells 0.417, cell-free background 0.041.
Setting [13] is: arabinose 100 nM, raw OD600 reference: median of DMSO wells 0.413, cell-free background 0.052.
The mark [14] stands for this setting: arabinose 10000000 nM, raw OD600 reference: median of DMSO wells […], cell-free background 0.052.

Counter-ions that a name gives are not always drawn. ± gives the standard deviation of the averaged measurements.

Regarding `COc1cc(NS(=O)(=O)c2ccc(N)cc2)nc(OC)n1` [Sulfadimethoxine], the growth in experiment [1] stood at 0.2298 ± 0.0014; in experiment [2] (setting [6]) it was 0.264 ± 0.011; in experiment [2] (setting [7]), 0.177 ± 0.01; in experiment [2] (setting [8]), 0.2126 ± 0.0014; in experiment [2] (setting [9]) it was 0.106 ± 0.0049; in experiment [2] (setting [10]), 0.139 ± 0.0065. The growth in experiment [3] (setting [11]) was found to be 0.266 ± 0.0084; in experiment [3] (setting [12]) it was 0.403 ± 0.025; in experiment [4], 0.46 ± 0.053; in experiment [5] (setting [13]), 0.425 ± 0.0055; in experiment [5] (setting [14]), 0.332 ± 0.031.
Turning to `O=C(CCCCC(=O)Nc1c(I)cc(I)c(C(=O)O)c1I)Nc1c(I)cc(I)c(C(=O)O)c1I` [Iodipamide], the growth in experiment [1] was 0.249 ± 0.012; in experiment [2] (setting [6]), 0.298 ± 0.0095; in experiment [2] (setting [7]) it was 0.245 ± 0.0068; in experiment [2] (setting [8]) it was 0.191 ± 0.0062; in experiment [2] (setting [9]), 0.17 ± 0.0029; in experiment [2] (setting [10]), 0.143 ± 0.0046. Besides, the growth in experiment [3] (setting [11]) amounted to 0.436 ± 0.022; in experiment [3] (setting [12]), 0.452 ± 0.049; in experiment [5] (setting [13]), 0.407 ± 0.013; in experiment [5] (setting [14]), 0.346 ± 0.014.
Take `CCCC(=O)Nc1ccc(OCC(O)CNC(C)C)c(C(C)=O)c1` (stereo not drawn) [Acebutolol hydrochloride]: the growth was found to be 0.239 ± 0.008 in experiment [1]; 0.305 ± 0.011 in experiment [2] (setting [6]); 0.257 ± 0.0087 in experiment [2] (setting [7]); 0.202 ± 0.014 in experiment [2] (setting [8]); 0.174 ± 0.0073 in experiment [2] (setting [9]); 0.1572 ± 0.0014 in experiment [2] (setting [10]). Also, the growth in experiment [3] (setting [11]) came out at 0.264 ± 0.04; in experiment [3] (setting [12]), 0.413 ± 0.007; in experiment [5] (setting [13]), 0.411 ± 0.0058; in experiment [5] (setting [14]) it was 0.354 ± 0.01.
Regarding `CN(C)CCn1nnnc1SCC1=C(C(=O)O)N2C(=O)[C@@H](NC(=O)Cc3csc(N)n3)[C@H]2SC1` [Cefotiam hydrochloride], the growth worked out at 0.11 ± 0.0087 in experiment [1]; 0.039 ± 0.0012 in experiment [2] (setting [6]); 0.0413 ± 0.00046 in experiment [2] (setting [7]); 0.0507 ± 0.0078 in experiment [2] (setting [8]); 0.045 ± 0.00078 in experiment [2] (setting [9]); 0.0878 ± 0.0087 in experiment [2] (setting [10]). For the same molecule, the growth stood at 0.265 ± 0.012 in experiment [3] (setting [11]), 0.34 ± 0.061 in experiment [3] (setting [12]), 0.0473 ± 0.0012 in experiment [5] (setting [13]) and 0.244 ± 0.049 in experiment [5] (setting [14]).
For the molecule `CCC(C)(CN(C)C)OC(=O)c1ccccc1` (stereo not drawn) [Amyleine hydrochloride], the growth in experiment [1] came out at 0.233 ± 0.0066; in experiment [2] (setting [6]) it was 0.252 ± 0.052; in experiment [2] (setting [7]), 0.266 ± 0.0091; in experiment [2] (setting [8]), 0.183 ± 0.011; in experiment [2] (setting [9]), 0.173 ± 0.0043; in experiment [2] (setting [10]), 0.142 ± 0.0057. Further, the growth in experiment [3] (setting [11]) came out at 0.26 ± 0.076; in experiment [3] (setting [12]), 0.435 ± 0.058; in experiment [5] (setting [13]) it was 0.411 ± 0.0066; in experiment [5] (setting [14]), 0.333 ± 0.021.
`CN(C)CCCN1c2ccccc2Sc2ccc(Cl)cc21` [Chlorpromazine hydrochloride]: the growth in experiment [1] was 0.0844 ± 0.00072; in experiment [2] (setting [6]), 0.054 ± 0.0094; in experiment [2] (setting [7]), 0.04817 ± 5.8e-05; in experiment [2] (setting [8]) it was 0.0531 ± 0.008; in experiment [2] (setting [9]), 0.0443 ± 0.00046; in experiment [2] (setting [10]) it was 0.0452 ± 0.00035. The growth in experiment [3] (setting [11]) is 0.0646 ± 0.0046; in experiment [3] (setting [12]), 0.0699 ± 0.0027; in experiment [5] (setting [13]), 0.425 ± 0.0072; in experiment [5] (setting [14]), 0.0848 ± 0.022.
`O=C(O)c1ccccc1C(=O)Nc1ccc(S(=O)(=O)Nc2nccs2)cc1` [Phthalylsulfathiazole]: the growth in experiment [1] is 0.245 ± 0.0086; in experiment [2] (setting [6]), 0.298 ± 0.011; in experiment [2] (setting [7]), 0.266 ± 0.022; in experiment [2] (setting [8]) it was 0.198 ± 0.02; in experiment [2] (setting [9]), 0.184 ± 0.0082; in experiment [2] (setting [10]) it was 0.166 ± 0.0046. Moreover, the growth in experiment [3] (setting [11]) is 0.468 ± 0.023; in experiment [3] (setting [12]) it was 0.445 ± 0.036; in experiment [5] (setting [13]) it was 0.405 ± 0.019; in experiment [5] (setting [14]), 0.333 ± 0.0071.
In the case of `CCN(CC)C(C)CN1c2ccccc2Sc2ccccc21` (stereo not drawn) [Ethopropazine hydrochloride], the growth in experiment [1] came to 0.17 ± 0.0058; in experiment [2] (setting [6]), 0.214 ± 0.0057; in experiment [2] (setting [7]) it was 0.271 ± 0.016; in experiment [2] (setting [8]), 0.172 ± 0.003; in experiment [2] (setting [9]), 0.135 ± 0.0087; in experiment [2] (setting [10]), 0.174 ± 0.0019. Besides, the growth was determined as 0.156 ± 0.031 in experiment [3] (setting [11]), 0.289 ± 0.03 in experiment [3] (setting [12]), 0.413 ± 0.0094 in experiment [5] (setting [13]) and 0.333 ± 0.014 in experiment [5] (setting [14]).
Turning to `CC(C)(C)CC(C)(C)c1ccc(OCCOCC[N+](C)(C)Cc2ccccc2)cc1` [Benzethonium chloride], the growth is 0.0416 ± 0.00072 in experiment [1]; 0.0415 ± 0.0011 in experiment [2] (setting [6]); 0.0413 ± 0.0002 in experiment [2] (setting [7]); 0.0425 ± 0.0011 in experiment [2] (setting [8]); 0.04103 ± 0.00021 in experiment [2] (setting [9]); 0.0418 ± 0.00044 in experiment [2] (setting [10]). For the same molecule, the growth in experiment [3] (setting [11]) was 0.0499 ± 0.00098; in experiment [3] (setting [12]) it was 0.0496 ± 0.0017; in experiment [4], 0.04753 ± 0.00035; in experiment [5] (setting [13]), 0.0552 ± 0.0016; in experiment [5] (setting [14]), 0.0504 ± 0.00059.
For `Cn1c(=O)c2nc[nH]c2n(C)c1=O` [Theophylline monohydrate], the growth in experiment [1] amounted to 0.263 ± 0.0048; in experiment [2] (setting [6]), 0.328 ± 0.018; in experiment [2] (setting [7]), 0.283 ± 0.013; in experiment [2] (setting [8]), 0.21 ± 0.027; in experiment [2] (setting [9]), 0.189 ± 0.0034; in experiment [2] (setting [10]) it was 0.158 ± 0.0078. The growth was found to be 0.4904 ± 0.0049 in experiment [3] (setting [11]); 0.455 ± 0.0057 in experiment [3] (setting [12]); 0.461 ± 0.014 in experiment [4]; 0.406 ± 0.016 in experiment [5] (setting [13]); 0.338 ± 0.01 in experiment [5] (setting [14]).
As to `Nc1nc(Cl)nc2c1ncn2[C@H]1C[C@H](O)[C@@H](CO)O1` [Cladribine], the growth worked out at 0.263 ± 0.14 in experiment [1]; 0.165 ± 0.0084 in experiment [2] (setting [6]); 0.0701 ± 0.0033 in experiment [2] (setting [7]); 0.118 ± 0.018 in experiment [2] (setting [8]); 0.0623 ± 0.0011 in experiment [2] (setting [9]); 0.07457 ± 0.00035 in experiment [2] (setting [10]). The growth in experiment [3] (setting [11]) stood at 0.409 ± 0.08; in experiment [3] (setting [12]) it was 0.217 ± 0.015; in experiment [5] (setting [13]), 0.42 ± 0.0056; in experiment [5] (setting [14]) it was 0.219 ± 0.031.
As for `CCc1c(C)[nH]c2c1C(=O)C(CN1CCOCC1)CC2` (stereo not drawn) [Molindone hydrochloride], the growth in experiment [1] came out at 0.221 ± 0.013; in experiment [2] (setting [6]), 0.3135 ± 0.00076; in experiment [2] (setting [7]), 0.251 ± 0.011; in experiment [2] (setting [8]) it was 0.202 ± 0.018; in experiment [2] (setting [9]), 0.166 ± 0.0061; in experiment [2] (setting [10]), 0.1542 ± 0.0015. For the same molecule, the growth in experiment [3] (setting [11]) was 0.274 ± 0.06; in experiment [3] (setting [12]), 0.36 ± 0.064; in experiment [5] (setting [13]) it was 0.409 ± 0.016; in experiment [5] (setting [14]), 0.33 ± 0.017.
Consider `CCCc1ncc(C[n+]2ccccc2C)c(N)n1` [Amprolium hydrochloride], for which the growth in experiment [1] was 0.245 ± 0.0098; in experiment [2] (setting [6]) it was 0.284 ± 0.029; in experiment [2] (setting [7]), 0.2572 ± 0.0021; in experiment [2] (setting [8]), 0.207 ± 0.027; in experiment [2] (setting [9]), 0.18 ± 0.0063; in experiment [2] (setting [10]), 0.142 ± 0.0046. Moreover, the growth in experiment [3] (setting [11]) is 0.359 ± 0.016; in experiment [3] (setting [12]), 0.386 ± 0.0088; in experiment [5] (setting [13]) it was 0.407 ± 0.016; in experiment [5] (setting [14]) it was 0.376 ± 0.028.
